The text below walks through data of PubChem BioAssay (NCI).

Compounds without any hit were thinned out: in the full panel of roughly 83,000, 20% have a hit.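 Single-concentration screen, 48 h exposure, 96-well plates. Endpoint: percent growth. Below 10 = active.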 A number with no mark means an inactive call. The source made the active and inactive calls.

Among the test systems are T-47D breast; BT-549 breast; MDA-MB-435 melanoma; SW-620 colon; MCF7 breast; HCT-116 colon; HCC-2998 colon; KM12 colon.
Common to all, as to experiment: NCI-60 one-dose screen, 48 h (100 = growth as untreated, 0 = no growth, -100 = all killed)
Common to all, as to conditions: 10 µM unless noted

For `COc1ccc(-n2nc(C)c3c(Nc4ccc(NC(=O)Nc5cc(C(F)(F)F)ccc5F)cc4)ncnc32)cc1`, the growth was 11.8% in the assay with T-47D breast; 65.4% in the assay on BT-549 breast; 53% in the assay on MDA-MB-435 melanoma; 46% in the assay with SW-620 colon; 34.2% in the assay on MCF7 breast; 22% in the assay with HCT-116 colon. The growth is 21.2% with HCC-2998 colon and 16.5% in the assay with KM12 colon.

For the molecule `CCOC(=O)c1sc2nc(-c3cccc(O)c3)nc(N3CCOCC3)c2c1C`, the growth was 5.33% (active) with T-47D breast; 52.8% in the assay with BT-549 breast; 63.5% in the assay with MDA-MB-435 melanoma; 73.2% with SW-620 colon; 55.5% in the assay on MCF7 breast; 68.1% with HCT-116 colon. For the same molecule, the growth is 78.2% in the assay with HCC-2998 colon and 63.3% in the assay on KM12 colon.

Regarding `N#Cc1c(-c2ccc(Cl)cc2)nc(N/N=C/c2cccc(Br)c2)nc1N1CCOCC1`, the growth in the assay with T-47D breast was 67.5%; with BT-549 breast, 101%; with MDA-MB-435 melanoma, 104%; in the assay on SW-620 colon it was 31.5%; with MCF7 breast, 72.5%; in the assay with HCT-116 colon it was 61.5%. Moreover, the growth with HCC-2998 colon is 96.1%; in the assay with KM12 colon, 94.9%.

Regarding `CC[C@]1(O)C[C@@H]2CN(CCc3c([nH]c4ccccc34)[C@@](C(=O)OC)(c3cc4c(cc3OC)N(C)[C@H]3[C@@](O)(C(N)=O)[C@H](O)[C@]5(CC)[C@@H]6C[C@@H]6CN6CC[C@]43[C@@H]65)C2)C1`, the growth is 92.9% in the assay on T-47D breast; 11.5% in the assay with BT-549 breast; -40% (active) in the assay with MDA-MB-435 melanoma; 26.7% in the assay with SW-620 colon; 18.9% with MCF7 breast; 6.89% (active) in the assay on HCT-116 colon. Also, the growth with HCC-2998 colon is 24.9%; in the assay with KM12 colon it was 11.9%.

`CCNC(=O)Oc1ccc(/C(=C(\C)c2ccc(Cl)cc2)c2ccc(OCCN3CCCCC3)cc2)cc1`: the growth is 27.8% in the assay with T-47D breast; 72.8% with BT-549 breast; 43.4% with MDA-MB-435 melanoma; 9.64% (active) in the assay on SW-620 colon; 21.7% in the assay on MCF7 breast; 37.4% with HCT-116 colon. Besides, the growth was 75.1% with HCC-2998 colon and 37.3% in the assay with KM12 colon.

Regarding `CSc1ccc(SC2c3ccc(C)cc3Oc3nc(N)c(C#N)c(N)c32)cc1` (stereo not drawn), the growth in the assay on T-47D breast was -45.1% (active); with BT-549 breast, -87.2% (active); in the assay on MDA-MB-435 melanoma, -86.7% (active); in the assay on SW-620 colon, -68.1% (active); with MCF7 breast, -52.2% (active); in the assay on HCT-116 colon, -83.3% (active). The growth was -88.2% (active) in the assay on HCC-2998 colon and -42.3% (active) in the assay with KM12 colon.

As for `C=CC(=O)Nc1cccc(-c2nc(SC)nc(NCCN3CCOCC3)c2C#N)c1`, the growth was 93% in the assay with T-47D breast; 87.7% in the assay with BT-549 breast; 87.1% in the assay with MDA-MB-435 melanoma; 108% in the assay on SW-620 colon; 72.6% in the assay on MCF7 breast; 95.3% in the assay on HCT-116 colon. For the same molecule, the results for the growth in the assay on HCC-2998 colon and with KM12 colon were 115% and 102%, respectively.

For the molecule `Cc1cc(N2CCCCC2)nc(NC2CCCC(Nc3ccnc4cc(Cl)ccc34)C2)n1` (stereo not drawn), the growth is -58.5% (active) in the assay on T-47D breast; -67% (active) with BT-549 breast; -92% (active) in the assay with MDA-MB-435 melanoma; -66.7% (active) with SW-620 colon; -50.2% (active) in the assay with MCF7 breast; -86.6% (active) in the assay with HCT-116 colon. The growth was -62.3% (active) in the assay on HCC-2998 colon and -29.7% (active) in the assay on KM12 colon.

`O=C(C(=O)c1ccc2c(c1)OCO2)c1ccc2c(c1)OCO2`: the growth in the assay on T-47D breast was 113%; in the assay on BT-549 breast, 101%; with MDA-MB-435 melanoma it was 114%; with SW-620 colon, 90.6%; in the assay with MCF7 breast it was 102%; with HCT-116 colon it was 101%. The growth in the assay on HCC-2998 colon was 114%; in the assay on KM12 colon, 98.1%.

In the case of `CCN1CCC2(CC1)NC(=O)c1c(c3ccc(Cl)c(Cl)c3n1C)C2C#N` (stereo not drawn), the growth with T-47D breast was 75%; in the assay on BT-549 breast, 37.2%; with MDA-MB-435 melanoma, -59.9% (active); in the assay with SW-620 colon, 37.6%; in the assay with MCF7 breast, 35%; in the assay with HCT-116 colon it was 14%. The results for the growth in the assay on HCC-2998 colon and in the assay on KM12 colon were -5.34% (active) and 41.2%, respectively.

`COC(=O)c1ccc(Cn2cnc3c(N)ncnc32)cc1`: the growth in the assay with T-47D breast is 106%; in the assay on BT-549 breast it was 119%; in the assay on MDA-MB-435 melanoma it was 123%; in the assay on SW-620 colon it was 109%; in the assay on MCF7 breast, 98.3%; with HCT-116 colon, 104%. The growth was 105% in the assay with HCC-2998 colon and 117% with KM12 colon.

In the case of `Nc1n[nH]c2cc(F)c([C@@H]3Nc4ccc5[nH]ncc5c4[C@H]4C5CCC(C5)[C@@H]34)cc12` (stereo partly drawn), the growth with T-47D breast was 97.6%; in the assay with BT-549 breast, -7.74% (active); in the assay with MDA-MB-435 melanoma, -15.3% (active); in the assay with SW-620 colon, 21.7%; with MCF7 breast it was 16.3%; in the assay with HCT-116 colon it was -29.3% (active). The results for the growth in the assay on HCC-2998 colon and in the assay on KM12 colon were 15.9% and 1.62% (active), respectively.

As to `COc1ccc(S(=O)(=O)N2CC3(COC3)C2)cc1NC(=O)c1[nH]c(C)c2c1CCCCC2=O`, the growth in the assay with T-47D breast was 37%; in the assay on BT-549 breast it was 73.3%; in the assay with MDA-MB-435 melanoma, 45.5%; in the assay with SW-620 colon, 72.9%; with MCF7 breast it was 21.9%; with HCT-116 colon, 51.7%. In addition, the growth in the assay with HCC-2998 colon was 58.7%; in the assay on KM12 colon, 54.6%.

For `CC(C)C1=C[C@@]23CC[C@@H]4[C@](C)(CCC[C@@]4(C)C(=O)N4CCCNCC4)[C@H]2C[C@@H]1[C@H]1C(=O)CCC(=O)[C@H]13`, the growth was 100% in the assay with T-47D breast; 104% in the assay on BT-549 breast; 109% in the assay on MDA-MB-435 melanoma; 105% with SW-620 colon; 90.4% in the assay on MCF7 breast; 103% in the assay with HCT-116 colon. Also, the figures for the growth with HCC-2998 colon and with KM12 colon were 107% and 101%, respectively.

As to `O=C1Nc2cc(-c3ccc(O)cc3)ccc2/C1=C/c1ccc[nH]1`, the growth in the assay with T-47D breast was 0.283% (active); in the assay on BT-549 breast, 16.9%; with MDA-MB-435 melanoma, 7.05% (active); with SW-620 colon, 14.1%; with MCF7 breast, 1.73% (active); in the assay with HCT-116 colon, 4.68% (active). The growth with HCC-2998 colon was -13.9% (active); with KM12 colon, 2.31% (active).

Take `COCCNc1ccc2c3c(cccc13)C(=O)N(CCN(C)C)C2=O`: the growth is -10.9% (active) in the assay on T-47D breast; 17.7% with BT-549 breast; 25.9% in the assay on MDA-MB-435 melanoma; 24.5% with SW-620 colon; -16.5% (active) with MCF7 breast; 10.9% in the assay with HCT-116 colon. In addition, the growth with HCC-2998 colon was 28.6%; with KM12 colon it was 24.9%.
